The sample as a whole holds a higher share of the strongest signals than the screen did.
What was measured:
Experiment in all cases: glycan array binding signal (z-score within array); higher = stronger binding
Conditions in all cases: glycan notation: IUPAC condensed, linker removed; mutation: H84T
[1] = target: Neu5Ac(a2-3)Gal(b1-4)GlcNAc(b1-2)Man
Procedure, shortened: (§1)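 Negative Z-scores can be read as non-binding. The Z-score is calculated within each array and then averaged across arrays of one protein sequence at different concentrations or buffers and across linkers. Arrays, 3228 in all, were curated from the Consortium for Functional Glycomics database and kept only where the protein sequence was available.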

[2] = target: Neu5Ac(a2-3)Gal(b1-4)GlcNAc(b1-2)Man(a1-3)[Neu5Ac(a2-3)Gal(b1-4)GlcNAc(b1-2)Man(a1-6)]Man(b1-4)GlcNAc(b1-4)GlcNAc
Procedure, shortened: as §1

[3] = target: Neu5Ac(a2-3)Gal(b1-4)GlcNAc(b1-3)Gal(b1-3)GlcNAc
Procedure, shortened: as §1

[4] = target: Neu5Ac(a2-3)Gal(b1-4)GlcNAc(b1-3)Gal(b1-4)GlcNAc(b1-3)[Neu5Ac(a2-3)Gal(b1-4)GlcNAc(b1-3)Gal(b1-4)GlcNAc(b1-6)]GalNAc
Procedure, shortened: as §1

[5] = target: Neu5Ac(a2-3)Gal(b1-4)GlcNAc(b1-3)Gal(b1-4)[Fuc(a1-3)]GlcNAc
Procedure, shortened: as §1

[6] = target: Neu5Ac(a2-3)Gal(b1-4)[Fuc(a1-3)]GlcNAc
Procedure, shortened: as §1

[7] = target: Neu5Ac(a2-3)Gal(b1-4)[Fuc(a1-3)]GlcNAc(b1-6)[Gal(b1-3)]GalNAc
Procedure, shortened: as §1

[8] = target: Neu5Ac(a2-6)Gal(b1-4)GlcNAc(b1-2)Man(a1-3)[Man(a1-6)]Man(b1-4)GlcNAc(b1-4)GlcNAc
Procedure, shortened: as §1

[9] = target: Neu5Ac(a2-6)Gal(b1-4)GlcNAc(b1-2)[Neu5Ac(a2-6)Gal(b1-4)GlcNAc(b1-4)]Man(a1-3)[GlcNAc(b1-4)][Neu5Ac(a2-6)Gal(b1-4)GlcNAc(b1-4)Man(a1-6)]Man(b1-4)GlcNAc(b1-4)GlcNAc
Procedure, shortened: as §1

[10] = target: Neu5Ac(b2-6)Gal(b1-4)GlcNAc
Procedure, shortened: as §1

[11] = target: Neu5Gc(a2-8)Neu5Gc(a2-3)Gal(b1-4)GlcNAc
Procedure, shortened: as §1

B1: Banana lectin (Musa acuminata) (protein)
chain: MNGAIKVGAWGGNGGSAFDMGPAYRIISVKIFSGDVVDGVDVTFTYYGKTETRHYGGSGGTPHEIVLQEGEYLVGMAGEVANYTGAVVLGKLGFSTNKKAYGPFGNTGGTPFSLPIAAGKISGFFGRGGKFLDAIGVYLEPLEHHHHHH
**Q.** How did the “glycan array binding signal (z-score)” value [1] turn out when B1 was run?
**A.** The value was -0.188.

**Q.** And the “glycan array binding signal (z-score)” value [2]?
**A.** The value was -0.182.

**Q.** And the “glycan array binding signal (z-score)” value [3]?
**A.** The value was -0.175.

**Q.** And the “glycan array binding signal (z-score)” value [4]?
**A.** The value was -0.109.

**Q.** And the “glycan array binding signal (z-score)” value [5]?
**A.** The value was -0.179.

**Q.** What about the “glycan array binding signal (z-score)” value [6] of the same binder?
**A.** The value was -0.19.

**Q.** And the “glycan array binding signal (z-score)” value [7]?
**A.** The value was -0.16.

**Q.** What about the “glycan array binding signal (z-score)” value [8] of the same binder?
**A.** Its value is 0.399.

**Q.** What about the “glycan array binding signal (z-score)” value [9] of the same binder?
**A.** The value was -0.177.

**Q.** What about the “glycan array binding signal (z-score)” value [10] of the same binder?
**A.** The value was -0.184.

**Q.** And the “glycan array binding signal (z-score)” value [11]?
**A.** The value was -0.162.

Source: the supplement of paper PMC8728848
